# Source: PubChem BioAssay
# Cruzain inh noDet – inhibitors of Trypanosoma cruzi cruzain without detergent | P25779 | 200,000 tested, 2.3% active | Potency, µM, for inactives: max response, negative = inhibition, usual class: inhibitors | AID 1476 | purified cruzain, Z-FR-AMC fluorescence, no detergent;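 also: plate controls were enzyme without inhibitor for no effect and buffer without enzyme for full effect; nearly all actives have a fitted effect of over 40% in size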
# Target sequence (P25779 123-467 limits assumed): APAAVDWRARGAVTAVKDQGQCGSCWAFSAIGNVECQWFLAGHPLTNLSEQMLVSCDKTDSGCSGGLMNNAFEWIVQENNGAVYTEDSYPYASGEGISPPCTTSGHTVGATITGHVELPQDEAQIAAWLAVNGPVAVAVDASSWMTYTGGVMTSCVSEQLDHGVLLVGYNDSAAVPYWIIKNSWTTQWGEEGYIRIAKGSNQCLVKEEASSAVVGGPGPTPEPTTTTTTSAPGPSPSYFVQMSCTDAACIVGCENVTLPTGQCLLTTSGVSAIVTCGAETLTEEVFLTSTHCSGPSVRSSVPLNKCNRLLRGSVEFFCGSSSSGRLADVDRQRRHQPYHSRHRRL
#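 Detergent-free condition (0.00005% Triton X-100) in acetate buffer pH 5.5 with DTT. 1.5 nM enzyme and compound were pre-mixed 15 min, then 2 uM Z-FR-AMC substrate added; reaction progress from fluorescence change between first and third reads (60 s).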
# Cruzain inh Det – inhibitors of Trypanosoma cruzi cruzain with detergent; Potency, µM, for the others: max response, negative = inhibition, usual class: inhibitors; purified cruzain, Z-FR-AMC fluorescence, 0.01% Triton; 200,000 tested, 0.43% active;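 also: plate controls were neutral wells for no effect and buffer without enzyme for full effect; nearly all actives have a fitted effect of over 40% in size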
#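 Z-FR-AMC hydrolysis (2 uM substrate) by cruzain (1.5 nM) monitored kinetically at ex 360/em 450 nm after 15 min room-temperature compound exposure; 0.01% Triton X-100, pH 5.5, 5 mM DTT.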
# An asterisk follows results filed as active; ? = inconclusive. The list is not random: actives were taken first. Their share in the collection is about 2.6%. Calls follow the shape of the dose curve; as a rule, active = well fitted curve in the direction sought with a large enough effect; inconclusive = small, poorly fitted or top-dose-only effect, or another doubt; inactive = no such curve, though single readings can be large; an effect the other way counts as inactive or inconclusive. Potency is read from the fitted curve at half-maximal effect.
SMILES,Cruzain inh noDet,Cruzain inh Det
COc1ccccc1-c1cc(-c2ccccc2)nc(SC(C(N)=O)c2ccccc2)c1C#N (stereo not drawn),7.9µM*,5%
O=C(Cc1ccc(F)cc1)Nc1nnc2n1CCS2,-10%,1%
COc1cccc(/C(O)=C/c2nc3ccc(C(=O)NCCc4cccc(C)c4)cc3[nH]c2=O)c1,20µM*,-3%
COc1ccc(CCNC(=O)c2ccc3nc(-c4ccco4)c(-c4ccco4)nc3c2)cc1OC,-6%,14µM*
O=C(CNc1cccc2ccccc12)N/N=C/c1ccc([N+](=O)[O-])cc1,4%,-3%
CCc1ccccc1N(CC)C(=O)c1cc2c(s1)-c1ccccc1SC2,-9%,-10%
N#C/C(=C/c1ccc(Cl)cc1)c1nc(-c2ccc(Br)cc2)cs1,-9%,-2%
CCC12CN3CC(C)(CN(C1)C3c1c(C)[nH]c3ccccc13)C2=O (stereo not drawn),6%,-3%
CCOc1ccc2nc(NC(=O)CS(=O)(=O)c3ccc(C)cc3)sc2c1,?,-8%
Cc1ccc(NC(=O)CCc2nc3cccnc3n2-c2ccccc2)cc1,-5%,-2%
CCCCN(C)CCCNC(=O)C1CCN(c2nc3ccc(CC)cc3s2)CC1,3%,-5%
Cc1cccc(CCNC(=O)C2CCN(c3nc4ccccc4nc3C(F)(F)F)CC2)c1,-5%,2%
COCCCn1c(=N)c(C(=O)NCc2ccco2)cc2c(=O)n3cccc(C)c3nc21,-17%,-8%
CC(=O)N1CCc2c(sc3nc(SCC(C)C)n(-c4ccc(C)c(Cl)c4)c(=O)c23)C1,?,-10%
Cc1nn(-c2ccccc2)c(OC(=O)c2ccc(Br)cc2)c1S(=O)(=O)c1ccccc1,-3%,1%
COc1ccc(/C=N/Nc2nc(-c3cccc(S(=O)(=O)N4CCCC4)c3)cs2)c(OC)c1,7.9µM*,-2%
Cc1[nH]c2ccc(C(=O)Nc3ccc(F)cc3)cc2c1C,-18%,-9%
COc1ccc(-c2ccc(C#N)c(SCC(=O)NCCc3ccccc3)n2)cc1OC,1%,3%
Cc1ccc(S(=O)(=O)c2nc(-c3cccs3)oc2SCc2ccc(F)cc2)cc1,-15%,-5%
Cc1ccc(NC(=O)CS(=O)(=O)c2nc(-c3ccc(C)cc3)cn2-c2ccc(C)cc2)cc1,13µM*,-20%
CCc1ccc(C2CC(=O)Oc3c2c(=O)n(C)c2ccccc32)cc1 (stereo not drawn),6%,-4%
Cc1ccc(C)c2sc(NC(=O)c3ccc(N4CCCCC4)c([N+](=O)[O-])c3)nc12,7.9µM*,4%
O=c1cc(CSc2nnnn2-c2ccccc2)nc2scc(-c3ccccc3)n12,25µM*,-3%
COc1ccc(/C=c2\s/c(=C/C(=O)c3ccc(C)cc3)[nH]c2=O)c(OC)c1,25µM*,-7%
CC(=O)c1ccc(NC(=O)OCCN2CCN(Cc3ccccc3)CCC2=O)cc1,0%,0%
SMILES,Cruzain inh noDet,Cruzain inh Det
CCc1ccccc1NC(=O)CN1C(=O)COc2ccc(S(=O)(=O)N3CCCCCC3)cc21,-6%,2%
COc1cccc(N2CCN(CC(=O)Nc3nnc(-c4ccccc4)s3)CC2)c1,25µM*,-2%
Cc1cc(C(=O)COC(=O)c2ccc(N)c([N+](=O)[O-])c2)c(C)n1-c1ccc2c(c1)OCO2,13µM*,-2%
c1ccc(-c2nc(-c3cccc4ccccc34)c(NC3CCCCC3)o2)cc1,?,1%
Cc1cnc(CNc2cc(-c3ccc(N(C)C)cc3)ncn2)cn1,-4%,-9%
COc1ccc(-n2cc(-c3ccccc3)c3c(Nc4ccc(OC)c(OC)c4)ncnc32)cc1,2%,-1%
CCOC(=O)c1c(S(=O)(=O)N2CCCC(C(=O)Nc3cccc(CC)c3)C2)c(C)n(CC)c1C (stereo not drawn),-8%,6%
CC1(C)CCC(=O)N[C@H]1CC(=O)C[C@H]1NC(=O)CCC1(C)C,7%,-2%
CSc1nc2ccccc2cc1/C=C(\C#N)c1ccc(Cl)c(Cl)c1,25µM*,0%
c1ccc2c(CSc3nnc(-c4ccncc4)o3)cccc2c1,20%,-9%
O=C(Nc1nnc(-c2ccccc2SCc2ccccc2F)s1)Nc1ccccc1F,3.2µM*,2%
COc1ccc(/C=C2\N=C(C)N(c3ccc(C(=O)O)cc3)C2=O)cc1OC,-8%,-10%
Cc1cc(NC(=O)CSc2nc3ccccc3c(=O)n2-c2ccccc2)no1,-11%,11%
CCCN(CCC)CCCNC(=O)c1cc2cc3ccc(OC)cc3nc2o1,?,25µM*
Cc1cc(C(=O)CN2C(=O)NC(C)(c3ccccc3)C2=O)c(C)n1CC1CCCO1 (stereo not drawn),3%,-3%
Cc1ccc(-c2csc(NC(=S)NC(=O)c3cc4ccccc4o3)n2)cc1,6.3µM*,0%
C=CCn1c(SCC(=O)Nc2sc3c(c2C#N)CCC3)nnc1C1COc2ccccc2O1 (stereo not drawn),32µM*,-2%
Clc1ccc(-c2nnc(-c3ccco3)nc2N2CCCCC2)cc1,-27%,-21%
O=C1[C@@H]2Cc3c([nH]c4ccccc34)[C@@H](c3ccccc3)N2C(=O)[C@@H]2Cc3c([nH]c4ccccc34)[C@@H](c3ccccc3)N12,10µM*,6%
Cn1cc(S(=O)(=O)N2CCc3ccccc32)cc1C(=O)Nc1ccc(C(F)(F)F)cc1,-1%,-3%
Cc1ccccc1NC(=O)Cc1nnc(SCC(=O)c2ccc(Br)cc2)n1C,-7%,3%
Cc1ccc(N2CC(NC(=O)c3ccc4c(c3)OCO4)CC2=O)cc1 (stereo not drawn),-1%,0%
